# Source: PubChem (National Center for Advancing Translational Sciences (NCATS))
# HttQ103 aggreg – reduces HttQ103-GFP aggregates in PC12 cells; PC12 HttQ103-GFP aggregates, Acumen cytometry, 40 h; Potency, µM (highest dose often 46.1 µM), inactives show at the top dose activity change, negative = inhibition, most hits filed as inhibitors; actives 1.1% (n = 220,000); note: potency is the fitted concentration of half-maximal effect; % is set by controls: 0 for no effect and ±100 for the full control effect; nearly all actives have a fitted effect of over 60% in size
#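 PC12/HTTQ103-GFP, ecdysone-inducible; teb 100 nM; cpd qHTS titration; GFP aggregates read on laser cytometer, Ex 488/Em 500-530 nm.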
# HTT ATP protect – cytoprotection in Huntington HTT-Q103 PC12 cell model; PC12 HTT-Q103 induced, cytoprotection, ATP luminescence, 40 h; Potency, µM (doses to about 56.4 µM), for inactives: cytoprotection (ATP increase), most hits filed as activators; actives 0.14% (n = 230,000); AID 1471; note: potency is the fitted concentration of half-maximal effect; % of control where 0% means no effect; nearly all actives have a fitted effect of over 45% in size
#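 Stable PC12 Q103-GFP cells in serum-supplemented, phenol red-free DMEM; induction by tebufenozide at 100 nM final; compound dose series; cell viability quantified luminescently from ATP.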
# RGS12 GoLoco inh – RGS12 GoLoco-Gai1 interaction inhibition. P63096. Gai1:RGS12 GoLoco peptide FP, rhodamine, 10 min. Potency, µM (top dose mostly 61.6 µM), for inactives: top-dose activity, negative = inhibition, hits mostly inhibitors. actives 0.44% (n = 230,000); active = well fitted inhibition curve with a large enough effect, not every such curve was filed as active; inactive = no such curve, though single readings can be large or run the other way; note: potency is the fitted concentration of half-maximal effect; % is set by controls: 0 for no effect and ±100 for the full control effect; nearly all actives have a fitted effect of over 30% in size
# Target sequence (P63096 whole entry, looked up): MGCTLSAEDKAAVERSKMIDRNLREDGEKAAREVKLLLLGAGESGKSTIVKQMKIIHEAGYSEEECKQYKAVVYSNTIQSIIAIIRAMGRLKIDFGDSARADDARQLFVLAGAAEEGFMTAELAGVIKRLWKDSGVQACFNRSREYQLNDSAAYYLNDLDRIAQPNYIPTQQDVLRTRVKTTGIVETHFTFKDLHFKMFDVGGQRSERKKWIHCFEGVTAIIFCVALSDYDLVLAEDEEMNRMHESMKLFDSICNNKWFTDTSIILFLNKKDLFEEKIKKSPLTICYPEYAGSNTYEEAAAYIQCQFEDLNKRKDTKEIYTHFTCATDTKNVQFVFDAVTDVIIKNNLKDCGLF
# PNC inhibitor – inhibitors of perinucleolar compartment assembly; PC3M PTB-GFP, PNC prevalence imaging, 16 h; hits give low values; activity change (PNC), negative = inhibition, % at 10 µM; actives 3.1% (n = 140,000); AID 2417;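 active = readout at or below -70, meaning at least 70% loss of cells showing the perinucleolar compartment, a nuclear body marking cancer cells; inconclusive = readout between -30 and a set limit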;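 note: plate controls were DMSO wells for no effect and camptothecin positive control wells for full effect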
#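 Compounds are pinned in duplicate onto adhered PC3M cells stably expressing GFP-tagged PTB and incubated 16 h at 37 C. Cells are then fixed, nuclei stained with Hoechst, and PNC-positive cells counted.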
# ALDH1A1 inh – blocks purified human ALDH1A1 activity; P00352; Purified ALDH1A1, NADH fluorescence, propionaldehyde substrate; Potency, µM (doses to about 75.3 µM), for inactives: top-dose activity, negative = inhibition, usual class: inhibitors; actives 7.3% (n = 220,000); active = well fitted inhibition curve with a large enough effect, not every such curve was filed as active; inconclusive = small, poorly fitted or top-dose-only effect, or another doubt; inactive = no such curve, though single readings can be large or run the other way;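 note: potency is the fitted concentration of half-maximal effect; plate controls were no enzyme wells and a reference inhibitor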
# HPGD block – HPGD (human) dehydrogenase inhibition | purified HPGD, NADH fluorescence kinetic, PGE2 substrate | actives 4.3% (n = 150,000) | P15428 | AID 894 | Potency, µM, inactives show at the highest dose activity change, negative = inhibition, most hits filed as inhibitors; active = well fitted inhibition curve with a large enough effect, not every such curve was filed as active; inconclusive = small, poorly fitted or top-dose-only effect, or another doubt; inactive = no such curve, though single readings can be large or run the other way; note: potency is the fitted concentration of half-maximal effect; % is set by controls: 0 for no effect and ±100 for the full control effect
# Target sequence (P15428 whole entry, looked up): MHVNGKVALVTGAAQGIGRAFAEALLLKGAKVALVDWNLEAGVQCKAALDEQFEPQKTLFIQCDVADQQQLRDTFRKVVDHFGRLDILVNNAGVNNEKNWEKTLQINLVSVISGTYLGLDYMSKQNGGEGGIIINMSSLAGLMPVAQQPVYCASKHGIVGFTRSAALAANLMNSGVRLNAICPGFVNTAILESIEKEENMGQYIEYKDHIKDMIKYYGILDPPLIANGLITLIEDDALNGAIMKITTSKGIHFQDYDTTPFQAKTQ
#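 NADH formation kinetics: reaction with 30 uM PGE2 and 1 mM NAD+ (final), 20 nM enzyme, Tris-HCl pH 8 with Tween 20, after 15 min compound preincubation at room temperature. Fluorescence change, last versus first of five reads.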
# * = called active by the depositor; ? = inconclusive; . = not tested or not shown; [ ] = another dose, or the depositor's remark. Shown are actives, neighbours in structure and some others; about 11% of the full set was active somewhere. Unless noted, calls come from the whole dose curve; as a rule, active = well fitted curve in the direction sought with a large enough effect; inconclusive = small, poorly fitted or top-dose-only effect, or another doubt; inactive = no such curve, though single readings can be large; an effect the other way counts as inactive or inconclusive.
SMILES,HttQ103 aggreg,HTT ATP protect,RGS12 GoLoco inh,PNC inhibitor,ALDH1A1 inh,HPGD block
O=C(Nc1ccccc1)c1ccc(S(=O)(=O)N2CCOCC2)cc1,16%,6%,-3%,?,-8%,-13%
Cc1ccc(NC(=O)NC2=NN(c3ccccc3)C(=O)/C2=C2/CCCN2C)cc1,11%,5%,10%,.,7.1µM*,.
COc1ccc(N2CCC(CNC(=S)Nc3cc(C)cc(C)c3)C2)cc1 (centres undefined),24%[9.22 µM],16%[10 µM],8%,.,.,.
O=C(COC(=O)COc1ccccc1)NCc1ccccc1,14%,-14%,1%,.,3%,.
O=C(N/N=C1\CCCc2ccccc21)c1ccccc1Cl,5%,-50%,5%,.,4%,.
Cn1c(NCc2ccccc2O)nc2ccccc21,-4%,-13%,2%,-14,?,-17%
O=C(CSCc1ccco1)c1ccc(Cl)s1,16%,-1%,3%,-8,?,20µM*
COC(=O)c1ccc(CSC(=N)N)o1,-1%[9.22 µM],20%[10 µM],-7%,.,3%,.
CC(C#N)Sc1nc2ccccc2c(=O)n1-c1ccccc1 (centres undefined),-4%,-27%,11%,19,4.5µM*,-5%
COC(=O)[C@@H](N)CS,13%,-9%,15%,14,3.2µM*,-12%
CC#CC(=O)N1CCC(CCc2ccccc2)(C(=O)OCC)CC1,-11%[9.22 µM],-21%[10 µM],-3%,.,5%,.
COCCNC(=O)CN(Cc1ccc2c(c1)OCO2)C(=O)CCC(=O)Nc1nccs1,-16%,22%[10 µM],7%,8,4%,3%
Cc1ccc(NC(=O)CSc2nnc(-c3ccccn3)n2C)cc1,2.8µM*,-16%,7%,?,-1%,0%
CCCNC(=O)c1ccc2snnc2c1,17%,-11%[10 µM],1%,6,?,-16%
COC(=O)c1sccc1NC(=S)N1CCN(c2cccc(C)c2C)CC1,-9%,.,6%,-9,?,-7%
CCCCc1cc(=O)oc2cc(C)c(CN3CCCC3)c(O)c12,1%,8%[10 µM],87%,4,22µM*,-17%
COCCn1c(=O)c(-c2ccc(Cl)cc2)nc2cnc(Oc3ccc(OC)cc3)nc21,.,-6%,35%,.,?,?
COc1ccc(C(=O)N2CCC(C(=O)c3c(C)cc(C)cc3C)CC2)cc1,-4%[9.22 µM],4%[10 µM],3%,.,22µM*,.
COc1ccccc1CCn1c(=O)c(C)nc2cncnc21,.,-5%,18%,.,-4%,-8%
CCOC(=O)CCN1C(=O)[C@H]2[C@H]3[C@H](O)[C@H](O)C/C(=N/OC[C@@H](O)COCc4ccco4)[C@@H]3CC[C@@H]2C1=O,.,-3%[10 µM],.,.,1%[13.5 µM],.
COc1cc(NS(=O)(=O)c2ccc(NC(=S)NC(=O)c3sc4cc(F)ccc4c3Cl)cc2)nc(OC)n1,?,0%[10 µM],4%,8,8.9µM*,16µM*
CCOC(=O)C(C)Sc1nnc2n1C(C)(C)Cc1ccccc1-2 (centres undefined),-19%,25%[10 µM],-1%,-100*,-3%,-2%
COc1ccc(NCc2ccc([N+](=O)[O-])s2)c(OC)c1,?,14%[10 µM],4%,43,25µM*,-14%
Cc1ccc(S(=O)(=O)Cn2nnnc2CN2CCOCC2)cc1,14%[9.22 µM],9%[10 µM],-7%,?,-15%,-3%
O=C(NCc1ccncc1)/C(=C\c1ccc(F)cc1)NC(=O)c1ccccc1,11%,6%[10 µM],2%,31,7%,-2%
SMILES,HttQ103 aggreg,HTT ATP protect,RGS12 GoLoco inh,PNC inhibitor,ALDH1A1 inh,HPGD block
OCC(O)C(O)[C@H](O[C@H]1OC(CO)C(O)C(O)C1O)[C@H](O)CO (some centres undefined),.,.,4%,.,-4%,-5%
CCc1nc2ccccc2c(C(=O)OCc2nnc(-c3ccccc3)o2)c1C,2%,-20%,17%,5,?,20µM*
CCCCOc1ccc(C(=O)N2CC(C)OC(C)C2)cc1 (centres undefined),-3%,11%,-29%,?,0.079µM*,?
C/C(=C\C[Si](C)(C)C)CCC=O,.,27%,8%,.,2%,?
CCCCN1CC(O)C(O)C(O)C1CO (centres undefined),8%,19%,.,.,.,.
Cc1ccc(N2C(=N)SCC2=O)cc1Cl,15%,10%[10 µM],3%,?,?,14µM*
Cn1c(=S)[nH]c2c(c1=O)C(C)(C)Cc1ccccc1-2,9%,-4%,8%,.,8.9µM*,.
Cn1c(SCC(=O)Nc2sc3c(c2C#N)CCC3)nnc1C1COc2ccccc2O1 (centres undefined),30%,6%[10 µM],48%,-81*,14%,-7%
CCOC(=O)c1c(CC(C)C)csc1NC(=O)c1ccccc1C(=O)O,-4%[9.22 µM],-9%[10 µM],3%,.,.,.
COc1ccc(N2C(=O)CC(Sc3nnc(-c4ccccc4F)n3C)C2=O)cc1 (centres undefined),?,-6%,-3%,.,1.8µM*,.
CCn1c(=O)cc(OCC(=O)N2CCCCCC2)c2ccccc21,?,-10%,5%,?,?,32µM*
O=C1CN(C(=O)CSc2nnc(Nc3ccccc3)s2)c2ccccc2N1,-2%,-14%[10 µM],54%,?,28µM*,2.2µM*
N/C(=N\OC(=O)c1cccs1)c1ccc(Cl)cc1,25%[9.22 µM],8%[10 µM],-2%,.,.,.
Fc1ccccc1-n1c(-c2ccc3ccccc3n2)n[nH]c1=S,5%,22%[10 µM],8%,.,17%,.
COc1cc(C(C[N+](=O)[O-])c2c(-c3ccccc3)cc3ccccn23)cc(OC)c1OC (centres undefined),?,5%,48%,-9,3.5µM*,?
Cc1cccc(CN2CCN(c3nc4nonc4nc3NC3CC3)CC2)c1,14%[9.22 µM],-10%[10 µM],-39%,.,16µM*,.
Cc1ccc(CN(CC(=O)NC2CCCC2)C(=O)CSc2nnc(COc3ccccc3)o2)cc1,-2%,-21%[10 µM],5%,-26,?,28µM*
Cc1cc(C)cc(NC(=O)CN2CCN(c3ncccn3)CC2)c1,1%[9.22 µM],5%,2%,-9,?,-14%
CN(C)Cc1ccc(C(C)(C)C)cc1-c1cc(C(C)(C)C)ccc1CN(C)C,.,8%[10 µM],-5%[14.2 µM],.,-2%[13.5 µM],-11%
O=C(C1CC1)N1CCC(c2nc(-c3ccc(S(=O)(=O)NCC4CCCO4)cc3)no2)CC1 (centres undefined),?,-11%[10 µM],4%,32,4%,-13%
COC(=O)C1=C(C)N=C2SC(C#N)=C(N)N2C1c1cccc(OC)c1 (centres undefined),10%,11%,5%,25,13µM*,-10%
CC(c1ccon1)N(C)C(=O)CCc1nnc(CCCCc2ccccc2)o1 (centres undefined),-8%,-22%,1%,.,-10%,.
